Bioassay records as filed in PubChem.
D2 ag-1: HTS Assay for Allosteric Agonists of the Human D2 Dopamine Receptor: Primary Screen for Agonists | hit rate 0.53% among 340,000 | D(2) dopamine receptor (Homo sapiens), P14416 | HEK293 T-REx D2 cells, calcium flux agonist mode | activation, % at 2 µM;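 active = activation over 3 SD above normal in the single-dose calcium agonist read, cut at about 30% in these data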; note: 0% is about no effect
Target sequence (P14416 whole entry, looked up): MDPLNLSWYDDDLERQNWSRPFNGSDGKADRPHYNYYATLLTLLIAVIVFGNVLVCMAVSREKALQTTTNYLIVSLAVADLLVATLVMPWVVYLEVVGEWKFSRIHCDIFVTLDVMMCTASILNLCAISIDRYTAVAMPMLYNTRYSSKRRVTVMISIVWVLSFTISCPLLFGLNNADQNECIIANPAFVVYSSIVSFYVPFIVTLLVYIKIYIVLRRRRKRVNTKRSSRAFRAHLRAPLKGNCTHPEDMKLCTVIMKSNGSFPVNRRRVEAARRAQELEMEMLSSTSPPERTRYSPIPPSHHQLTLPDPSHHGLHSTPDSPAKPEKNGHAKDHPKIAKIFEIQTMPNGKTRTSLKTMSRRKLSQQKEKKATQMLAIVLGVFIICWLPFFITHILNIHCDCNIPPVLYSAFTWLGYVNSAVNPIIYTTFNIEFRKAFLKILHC
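Tetracycline-induced HEK293 T-REx cells with force-coupled D2 receptor, plated overnight at 30 C, loaded with no-wash calcium dye. After a 10 s baseline, compound was pin-added and calcium flux read kinetically for 180 s; calcium rises flagged agonists.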
D2 antagonist: HTS Assay for Allosteric Antagonists of the Human D2 Dopamine Receptor: Primary Screen for Antagonists; D(2) dopamine receptor (Homo sapiens), P14416; HEK293 TREx D2 cells, calcium flux, dopamine EC80; inhibition, % at 10 µM; hit rate 2% among 340,000; AID 485344, 2010; in the data active = inhibition above about 30%; inactive = below that, where a call was filed; note: 0% is about no effect
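Calcium flux kinetic readout in an inducible HEK293 TREx D2 line plated overnight at 30 C. After 180 s compound exposure, an EC80 dopamine challenge follows with another 180 s kinetic read to detect antagonism.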
D2 PAM-1: HTS Assay for Positive Allosteric Modulators of the Human D2 Dopamine Receptor: Primary Screen for Potentiators. D(2) dopamine receptor (Homo sapiens), P14416. hit rate 0.34% among 340,000. HEK293 T-REx D2, calcium flux, EC20 dopamine potentiation. potentiation, % at 10 µM;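 active = potentiation over 3 SD above the plate norm, cut at about 30% in these data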; note: 0% is about no effect
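Potentiation of an EC20 dopamine calcium response measured kinetically over 180 s, after a preceding 180 s compound-only read flagging agonists. Cells: inducible Hek293 Trex D2 line, 4000/well, cultured overnight at 30 C before dye loading.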
D2 ag-2: Beta-Arrestin HTS for Positive Allosteric Modulators of the Human D2 Dopamine Receptor: Agonists | D(2) dopamine receptor (Homo sapiens), P14416 | DiscoveRx PathHunter D2 beta-arrestin, luminescence, 90 min; 100% = 57 uM dopamine signal | activation, % (no concentration beside the values) | hit rate 0.084% among 360,000; in the data active = activation above about 40%; inconclusive = between about 15% and that limit
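DiscoveRx PathHunter D2 beta-arrestin cells (2,100/well) attached overnight, then compound-stimulated 90 min at 37 C in HBSS/10 mM HEPES/0.1% Tween-20 buffer; beta-galactosidase complementation read by luminescence after 1 h at ambient temperature. Dopamine 57 uM final (EC100) as control.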
D2 PAM-2: Beta-Arrestin HTS for Positive Allosteric Modulators of the Human D2 Dopamine Receptor: Potentiators | D(2) dopamine receptor (Homo sapiens), P14416 | DiscoveRx D2 beta-arrestin cells, luminescence, 90 min; 100% = 57 uM dopamine signal | potentiation, % (no concentration beside the values) | hit rate 0.23% among 360,000 | AID 624464, 2012; in the data active = potentiation above about 50%; inconclusive = mostly about 30% to 49%
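PathHunter D2 cells, attached overnight at 37 deg C, received compound in DMSO plus dopamine at EC20 (50 nM final) for 90 min at 37 deg C. Beta-arrestin recruitment was read as luminescence after 1 h with detection reagent at ambient temperature.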
* = called active by the depositor; ? = inconclusive; . = no result given. Only some compounds are listed: those with a hit (about 2.4% of all), similar ones and a draw of the others.

SMILES	D2 ag-1	D2 antagonist	D2 PAM-1	D2 ag-2	D2 PAM-2
Cc1ccc(NC(=O)Cn2c(=O)n(Cc3ccc4c(c3)OCO4)c(=O)c3ccccc32)c(C)c1	0	.	-1	.	.
Cc1cc(C)cc(N=c2c([N+](=O)[O-])nn(-c3ccc4c(c3)OCCO4)n2O)c1	0	-11	2	12	3
O=C(NC1CCCC1)c1cccc2c1C(=O)c1ccc(N3CCCCC3)cc1S2(=O)=O	4	20	37*	-7	-4
COc1ccccc1NC(=O)c1ccc2c(c1)nnn2C	0	71*	3	-6	-2
CCOc1ccc(S(=O)(=O)NCCC(=O)NCCOc2ccccc2)cc1	0	-8	-5	-2	?
COc1cc(-c2cc3nc(NCc4ccco4)ccn3n2)cc(OC)c1OC	.	.	.	6	-11
CCOc1ccccc1N1CCN(C/C=C/c2ccc(N(C)C)cc2)CC1	0	79*	-21	0	-34
CCN(CC)CCNC(=O)c1ccc(Sc2ccc(C)cc2)c(NC(C)=O)c1	-1	54*	-31	-7	-12
COC(=O)CN1C(=O)CSc2ccc(S(=O)(=O)Nc3c(C)cc(C)cc3C)cc21	0	.	5	.	.
CN(C)S(=O)(=O)c1cccc(NC(=S)N2CCc3ccccc32)c1	0	-9	10	0	9
CCCCCCCCCCCNC(=O)c1ccoc1C	.	8	8	-3	-1
Nc1ccc(C(=O)N/N=C2\CCCc3c2[nH]c2ccccc32)cc1	.	.	.	-4	4
O=C1NC(=S)SC1=Cc1cccs1	.	.	.	-7	-11
COc1ccccc1N1CCN(C(=O)CCNS(=O)(=O)c2cc(Br)cnc2N)CC1	1	-22	-10	-3	-13
COc1cc(Cl)c(C)cc1NC(=O)c1ccccc1NC(=O)CN1CCN(c2ccccn2)CC1	.	.	.	0	7
CCN(C(=O)COC(=O)/C(C#N)=C/c1ccc(OC)cc1)C1CCS(=O)(=O)C1 (stereo not drawn)	0	36*	-16	-3	2
CN1CCN(C(=O)c2ccccc2NC(=O)c2ccccc2Br)CC1	0	3	9	2	6
CN(C)c1ccc(-c2nnc(SCC3CCCO3)n2C)cc1 (stereo not drawn)	0	32*	3	1	-6
CNC(=O)c1nn(-c2ccc(Cl)cc2)ccc1=O	0	33*	3	-14	-21
Cn1nccc1/C=C(/C#N)S(=O)(=O)c1ccccc1	0	31*	-4	-2	-6
Cc1cc(=O)n2nc(N3CCC(C(=O)NCc4ccco4)CC3)sc2n1	0	-11	-2	-5	-13
O=C(O)c1ccccc1OC(C(=O)Nc1cc(Cl)cc(Cl)c1)c1ccccc1 (stereo not drawn)	0	36*	-10	-1	-7
CCOc1ccc(N(C(=O)Cn2nnc3ccccc32)C(C(=O)NC(C)(C)CC)c2cccn2C)cc1 (stereo not drawn)	1	-6	4	0	-19
CCN(CC)CCOC(=O)c1ccc(NC(=O)c2nn(-c3ccc(C)cc3)c(=O)c3c2c2ccccc2n3C)cc1	0	.	.	.	.
Cc1cc(NC(=O)c2ccc3c(c2)C(=O)N(C2CCCCC2)C3=O)no1	0	56*	-5	-1	0
SMILES	D2 ag-1	D2 antagonist	D2 PAM-1	D2 ag-2	D2 PAM-2
N#Cc1ccc(CSc2ccc(S(=O)(=O)N3CCCC3)cn2)cc1	-1	30*	0	-5	-1
O=C(Cc1ccccc1)N1CCN(C(=O)c2cccs2)CC1	1	-5	9	0	-10
OC(COc1ccccc1)CN1CCN(CC(O)COc2ccccc2)CC1 (stereo not drawn)	1	30*	0	-4	-4
CCCCOc1cccc(C(=O)N(Cc2ccc(N(C)C)cc2)C2CCS(=O)(=O)C2)c1 (stereo not drawn)	0	.	-12	.	.
COc1ccc(Cl)cc1NC(=O)CN(C)C(=O)c1ccc(OCc2ccccc2)c(OC)c1	0	37*	-11	-5	-44
COCCN1C[C@@H](CO)O[C@@H](n2cnc3c(N4CCN(c5ccccc5)CC4)ncnc32)C1	.	.	.	-2	8
CCN(CC)C(=O)Cn1c(=O)cc(C)c2c(C)nn(-c3cccc(Cl)c3C)c21	0	.	2	.	.
COC(=O)c1nc2n(n1)C(c1cc(OC)ccc1OC)C(C(=O)Nc1ccc(C)cc1C)=C(C)N2 (stereo not drawn)	0	.	-8	.	.
Cc1cccc(NC(=O)CCS(=O)(=O)c2ccc3c(c2)NC(=O)CS3)n1	0	39*	-3	0	-6
Cn1cc(CN2CCC(C(=O)N3CCCCC3)CC2)c(-c2ccccc2F)n1	2	-12	3	-1	-7
CCO[C@H]1OC(C(=O)O)=C[C@@H](c2csc3ccccc23)[C@@H]1CCCO	0	32*	11	0	-3
Cc1ccc(S(=O)(=O)N2CCN(CC(=O)Nc3ccccc3Cl)CC2)cc1	0	40*	10	-2	-1
CCC(CC)C(=O)N(C)c1c(C)nc2c(OCc3ccccc3C)cccn12	.	.	.	-1	-7
CS(=O)(=O)c1ccccc1C(=O)NC1CCCc2ccccc21 (stereo not drawn)	1	-6	37*	-1	-3
CC(C)C(=O)NC(C)C(c1cccs1)N1CCOCC1 (stereo not drawn)	0	-13	10	-3	7
COc1ccc(NC(C)=O)cc1NC(=O)CN1CCN(S(=O)(=O)c2ccc(C(C)C)cc2)CC1	0	38*	-4	0	-1
O=C(CSc1nnc(COc2ccc(F)cc2)o1)N1CCCCC1	0	97*	-15	-3	1
Cc1cccc(N2CCN(C(=O)c3ccc4c(c3)N(Cc3ccccc3)C(=O)c3ccccc3S4(=O)=O)CC2C)c1 (stereo not drawn)	1	.	-3	.	.
CNc1nc(C)nc(-n2nc(C)cc2C)n1	0	35*	-4	-5	-3
NC(=O)C1CCN(S(=O)(=O)c2cc3c4c(c2)CCN4C(=O)CC3)CC1	0	30*	3	-6	4
Cc1ccc(C(=O)NNC2=Nc3cccc4cccc2c34)cc1	0	71*	-25	-3	-25
COc1ccc(NC(=O)c2cnc(SC)nc2C)c(OC)c1	1	38*	19	-1	0
COc1ccc(/C=C/C(=O)Nc2ccccc2C(=O)O)cc1	4	34*	-1	1	9
CC(C)c1nc(SCC(=O)Nc2nccs2)c2ccccc2n1	0	-5	-28	-3	-5
